Shown are actives, neighbours in structure and some others; about 4.6% of the full set was active somewhere.
D1 ag – activates the human D1 dopamine receptor; activation, % at 2 µM; AID 504660; 1% of 360,000 active; P21728; HEK293 T-REx D1 cells, calcium flux, agonist mode; note: 0% is about no effect
Target sequence (P21728 whole entry, looked up): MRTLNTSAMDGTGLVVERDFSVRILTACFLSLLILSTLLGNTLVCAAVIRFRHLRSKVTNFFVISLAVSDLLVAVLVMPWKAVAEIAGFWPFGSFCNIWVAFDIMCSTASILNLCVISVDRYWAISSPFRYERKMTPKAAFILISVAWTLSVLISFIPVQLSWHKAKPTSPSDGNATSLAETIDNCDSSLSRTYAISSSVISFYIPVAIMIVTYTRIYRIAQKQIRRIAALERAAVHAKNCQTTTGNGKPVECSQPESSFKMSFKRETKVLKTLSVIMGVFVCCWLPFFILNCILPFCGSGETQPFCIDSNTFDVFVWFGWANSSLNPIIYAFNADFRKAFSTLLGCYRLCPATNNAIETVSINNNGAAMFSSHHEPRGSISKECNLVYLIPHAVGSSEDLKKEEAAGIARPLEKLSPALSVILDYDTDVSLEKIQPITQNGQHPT
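Agonism was scored from calcium flux recorded over 180 s (1 read/s) after pintool compound addition, following a 10-cycle baseline. Cells were inducible force-coupled HEK293 TREx D1, plated overnight at 30 C and loaded with no-wash calcium dye.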
D1 antagonist – human D1 dopamine receptor antagonism. HEK293 TREx D1 cells, calcium flux, dopamine EC80; active compounds read low. activity change, negative = inhibition, % at 10 µM. 3.2% of 360,000 active. P21728. AID 504652; in the data active = activity change below about -30%; note: % is set by controls: 0 for no effect and ±100 for the full control effect
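Calcium flux readout: force-coupled, inducible Hek293 Trex D1 line, cells induced overnight at 30 C with tetracycline, dye-loaded 30–90 min at RT. Antagonism scored against EC80 dopamine challenge given 180 s after compound.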
TRHR enhancer – allosterically enhances the human TRH receptor. AID 493056. enhancement, % at 2 µM. TRHR cells, fluo-8 calcium fluorescence, EC20 TRH enhancement. 0.66% of 360,000 active. P34981; in the data active = enhancement above about 30%; note: 0% is about no effect
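Enhancer read-out: after compound pinning and an initial kinetic agonist-mode read, an EC20 of TRH (10 nM final) was injected and fluo-8 calcium signal (Ex 480/Em 530) followed at 1 s/cycle for 100 cycles in TRHR-expressing cells.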
TRHR ag – TRH receptor (human) agonism; P34981; TRHR cells, calcium flux fluo-8, FDSS agonist mode; activation, % at 2 µM; 0.18% of 360,000 active; note: 0% is about no effect
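Read-out: compound-evoked intracellular calcium rise in TRHR cells, fluo-8 dye, kinetic FDSS fluorescence at 1 s/cycle following a 10-cycle baseline. Cells cultured overnight before dye loading (30 min–1.5 h, RT).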
D1 PAM – potentiators of human D1 dopamine receptor. P21728. HEK293 TREx D1 cells, calcium flux, dopamine EC20 potentiation. potentiation, % at 10 µM. 0.036% of 360,000 active. AID 504651; in the data active = potentiation above about 30%; note: 0% is about no effect
* marks the source's active call; other numbers are inactive results; . = not tested or not shown. Cut-off read from the data, not from the text of the source, unless noted: active = activation above about 30%; inactive = the rest.

SMILES	D1 ag	D1 antagonist	TRHR enhancer	TRHR ag	D1 PAM
Cc1[nH]c2ccc(F)cc2c1CCN(Cc1ccco1)C(=S)NC(C)(C)C	17.2	-43.0*	-4.0	1.0	-3.3
COc1cc(NC(=O)CC(C)S(=O)(=O)c2ccc3c(c2)CCN3C(C)=O)cc(OC)c1OC (configuration not stated)	-0.5	-0.2	-0.7	0.4	0.3
Cc1nn(C)c(Oc2ccc(Cl)cc2)c1C(=O)O	1.5	-33.3*	-5.0	0.2	-8.4
COc1cccc(-c2nc(SCc3cc(=O)c4cc(Cl)ccc4[nH]3)n[nH]2)c1	2.6	-1.9	-5.9	-0.3	-3.6
Cc1ccc(NC(=O)c2ccc(F)c(S(=O)(=O)NCCc3ccccc3)c2)cc1F	11.7	-30.2*	3.1	1.6	-0.8
CCOc1ccc(NC(=O)CSc2nc3c(oc4ccccc43)c(=O)n2-c2cc(C)cc(C)c2)cc1	0.6	8.3	-3.5	0.3	-5.8
CCOc1ccc(NC(=O)NCCN2CCN(c3cc(Cl)ccc3C)CC2)cc1	19.7	-7.2	2.0	0.2	-4.1
CCOc1ccc(CCNC(=O)c2nc(-c3cccc(F)c3)n3c2CCCCC3)cc1OCC	-0.5	-11.5	8.3	-0.2	1.1
COc1ccc(CNC(=S)Nc2ccccc2)cc1Cl	5.2	-4.7	-2.9	0.6	-3.2
CC(=O)Nc1ccc(C)c([N+](=O)[O-])c1	2.4	-3.7	-4.4	0.3	-0.2
CCOC(=O)CC1C(=O)NCCN1c1nc2ccc(C)cn2c(=O)c1/C=C1\SC(=S)N(C(C)CC)C1=O (configuration not stated)	583.8*	-47.3*	13.3	105.2*	33.7*
O=C(Nc1ccc(Cc2ccncc2)cc1)c1ccc(S(=O)(=O)N2CCOCC2)cc1	16.0	-41.3*	7.8	1.5	-3.2
O=C(CN1CCc2ccccc2C1)N1CCN(S(=O)(=O)c2ccccc2)CC1	2.7	-35.5*	-3.2	-0.7	-5.9
O=C(Nc1cccc(Cl)c1Cl)c1snnc1-c1ccccc1	26.1	7.6	-2.1	0.3	-3.5
Cc1ccc(C)c(CNC(=O)C2CCCCN2S(=O)(=O)c2ccc(F)cc2)c1 (configuration not stated)	44.1*	-37.4*	-1.1	-0.9	-5.5
CCOC(=O)C1(Cc2cccc(Cl)c2)CCCN(C(=O)c2cn[nH]c2)C1 (configuration not stated)	-0.1	-0.6	14.9	-2.2	-0.6
Cc1ccc(/C=C/c2onc(C)c2S(=O)(=O)N2CCC(C(=O)NCc3ccc(Cl)cc3)CC2)cc1	6.4	-5.3	5.0	0.6	-0.3
Cc1csc(N/N=C/c2ccc([N+](=O)[O-])cc2)n1	7.4	-35.2*	-1.6	1.7	-0.7
Cc1oc(-c2ccccc2)cc1C(=O)NC1CCN(Cc2ccccc2)CC1	2.6	-84.5*	4.1	0.2	-16.3
COc1ccc(C(=O)NC2CC2)cc1OC1CCN(Cc2cc(C)c(C)cc2C)CC1	0.9	-85.7*	11.9	-0.3	-15.7
CCCCn1c(=O)cc(N2CCOCC2)[nH]c1=O	2.6	-46.4*	-8.3	0.3	-7.3
O=C(NCc1ccc(Cl)cc1)c1cnc2sc(N3CCCCCC3)nn2c1=O	-0.9	12.5	1.7	0.1	-5.3
COc1ccccc1CNC(=O)c1cc(S(=O)(=O)N2CCCC(C)C2)cn1C (configuration not stated)	2.0	-17.2	38.2*	-0.8	-1.3
O=C(c1cccc(Cl)c1)C1CCCN(S(=O)(=O)c2ccccc2)C1 (configuration not stated)	-0.3	-53.7*	-0.6	-1.1	-2.9
COc1ccc(C2=NS(=O)(=O)N(C)C(C(=O)Nc3ccc(OC)c(OC)c3)=C2)cc1	1.6	-34.1*	0.8	-0.1	-11.7
SMILES	D1 ag	D1 antagonist	TRHR enhancer	TRHR ag	D1 PAM
Cc1ccc(OCC(=O)Nc2ccc(OCc3cc(=O)n4ccsc4n3)cc2)cc1	143.9*	2.8	-3.8	-0.5	0.8
Cc1ccc(NC(=O)Nc2ccccc2)cc1[N+](=O)[O-]	23.7	-33.2*	-7.0	2.0	-10.0
COc1ccc(NC(=O)CSc2nc(-c3cccc(C)c3)[nH]c2-c2ccccc2)cc1OC	0.7	-3.0	-4.1	-1.1	-0.6
CCc1cccc(C)c1NC(=O)Cn1c(=O)n(-c2ccc(C)cc2)c(=O)c2c1cnn2C	1.3	7.3	-6.0	0.0	0.3
O=C(Nc1cccc(Br)c1)Nc1nc2c(s1)CCCCCC2	15.0	-15.0	4.0	0.9	-0.9
CCOCCc1nn2c(=O)cc(COC(=O)c3ccccc3Br)nc2s1	0.1	-6.2	-1.9	0.2	-5.0
CCc1ccc(CNC(=O)C2CCN(C(=O)N3CC(CC)Oc4ccc(C)cc43)CC2)cc1 (configuration not stated)	1.4	-5.6	-10.3	0.3	-1.0
COCCN(Cc1nc2ccccc2c(=O)[nH]1)C(=O)COc1c(C)cc(Cl)cc1C	1.8	10.2	2.9	-0.2	1.5
COc1cc(CN(CCc2c(C)[nH]c3ccc(C)cc23)C(=S)NC(C)(C)C)cc(OC)c1OC	30.2*	-25.5	-4.9	0.8	-8.9
COc1cc2ccccc2cc1C(=O)Nc1ccc2oc(-c3cccc(C)c3)nc2c1	2.8	9.2	6.0	-1.2	1.2
CCc1nnc(SCc2nc(-c3cccc(Cl)c3)oc2C)c2cc3sc(C)cc3n12	-0.4	6.9	3.2	0.1	0.9
COc1ccc(N2CCN(C(=O)CCS(=O)(=O)c3cc4c(cc3Cl)NC(=O)CO4)CC2)cc1	-2.4	-64.3*	10.9	0.3	-0.8
COc1cc(Cl)c(NC(=O)CCS(=O)(=O)c2ccc3c(c2)NC(=O)CO3)c(OC)c1	-1.5	14.1	30.8*	0.0	-3.0
CCOc1ccccc1NC(=O)Cn1c(=O)n(Cc2nc(C)no2)c(=O)c2ccccc21	0.1	1.3	-0.5	0.4	-0.8
COc1ccc(NS(=O)(=O)c2cc(N/C(=N\S(=O)(=O)c3ccccc3)c3ccc(F)cc3)ccc2Cl)cc1	7.7	-38.4*	-0.5	1.3	-0.3
NC1=NC[C@H](Cc2ccccc2)N1CCc1cccc(F)c1	1.0	-37.1*	2.9	0.0	-2.6
COc1cccc(-c2nc(Cn3c(=O)cc(C)c4c(C)nn(-c5ccccc5)c43)c(C)o2)c1OC	4.0	5.7	-6.3	0.5	-4.2
FC(F)c1nc2ccccc2[nH]1	-0.9	18.5	3.0	-0.2	-2.2
Cc1noc(-c2ccc(NC(C)c3ccccc3)c([N+](=O)[O-])c2)n1 (configuration not stated)	8.2	-0.7	-2.9	0.3	-1.9
CC(C)(C)OC(=O)NCC(=O)NNC(=O)c1cc2ccccc2[nH]1	1.0	-58.6*	-1.6	1.4	1.6
N#Cc1c(-n2ncnc2-c2ccccc2Cl)sc2c1CCCCC2	0.0	-34.6*	-1.5	-0.6	3.1
CCN1C(=S)SC(=O)C1=C1C=C(C)N(CCO)C(C)=C1	33.7*	-0.1	-0.7	16.6	-2.5
O=C1CN(C(=O)COc2ccc(Br)cc2F)c2ccccc2N1	0.3	-33.9*	8.3	-0.2	-3.2
Cc1nc2c(-c3ccccc3)c(C)nn2c(C)c1CCC(=O)N1CCN(c2ccccc2)CC1	0.3	2.7	3.4	-0.2	-2.5
COC(=O)c1cccc(NC(=O)Nc2ccc(Cl)c(Cl)c2)c1	11.3	-18.5	3.0	0.3	-6.0
CCCCNC(=S)Nc1ccc(Oc2ccccc2)cc1	22.5	-10.7	-1.0	-0.2	-7.0

From PubChem BioAssay
